{
  "source": "patent US20030180744",
  "about": "“High affinity oligonucleotide ligands to growth factors” (GILEAD SCIENCES, INC., published 2003)",
  "assay_in_all_cases": "filter; Kd target / Kd hKGF",
  "key": {"bFGF": {"target": "bFGF (Homo sapiens, UniProt P09038 P09038:143-288)", "sequence (P09038 143-288, one chain of several)": "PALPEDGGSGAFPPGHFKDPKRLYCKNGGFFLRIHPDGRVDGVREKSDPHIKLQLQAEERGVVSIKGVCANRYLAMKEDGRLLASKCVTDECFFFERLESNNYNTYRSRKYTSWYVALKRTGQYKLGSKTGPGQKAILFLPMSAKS", "details": "tags: R&D Systems; pseudoknot; ssRNA; 2'-F pyrimidines"}, "aFGF": {"target": "aFGF (Homo sapiens, UniProt P05230 P05230:16-155)", "sequence (P05230 16-155, one chain of several)": "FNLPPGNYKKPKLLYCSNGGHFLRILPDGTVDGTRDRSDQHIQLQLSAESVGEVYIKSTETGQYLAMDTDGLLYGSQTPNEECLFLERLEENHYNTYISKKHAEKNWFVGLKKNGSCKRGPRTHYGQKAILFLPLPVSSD", "details": "tags: R&D Systems; pseudoknot; ssRNA; 2'-F pyrimidines"}, "KGF (rat)": {"target": "T1, KGF (rat) (Rattus norvegicus, UniProt Q02195 Q02195:32-194)", "T1 sequence": "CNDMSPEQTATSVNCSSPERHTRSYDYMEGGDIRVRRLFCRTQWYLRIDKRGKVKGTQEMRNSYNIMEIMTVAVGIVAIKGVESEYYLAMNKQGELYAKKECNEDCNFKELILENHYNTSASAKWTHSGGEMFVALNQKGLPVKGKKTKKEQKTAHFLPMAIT", "details": "tags: QED Advanced Research Technologies; pseudoknot; ssRNA; 2'-F pyrimidines"}},
  "data": [
    {"sequence": "GGGAGGACGAUGCGGUGGUCUCCCAAUUCUAAACUUUCUCCAUCGUAUCUGGGCCAGACGACUCGCCCGA", "values": [
      {"measurement": "binding signal", "setting": "bFGF", "result": 1070},
      {"measurement": "binding signal", "setting": "aFGF", "result": 38600},
      {"measurement": "binding signal", "setting": "KGF (rat)", "result": 1250}
    ]}
  ]
}
